For 70 molecules, manual score results are on record in PubChem BioAssay AID623868 (Vanderbilt High Throughput Screening Facility, 2012).

Hit rate of the full screen: of about 2,100 compounds, about 760 (36%) were called active.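 The calls were made as follows: active = thallium-flux fluorescence traces judged by eye to show enhanced or reduced glutamate response, manual score 1 or -1, so both directions (some results past the limit were not filed as active); inactive = the rest, including fluorescent or raised-baseline compounds.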 These entries were drawn from the full list.

The assay is described as follows: non-GIRK thallium flux modulation in mGlu8 cells, confirmation, counter-screen for GIRK activator project, cell-based, HEK-293 rmGlu8, no GIRK (AID 623868).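 Also: extra codes mark interference with 3 for fluorescent and 4 for baseline rise.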 Conditions: thallium flux fluorescence, at 10 µM, actives lie on both sides, codes: 1 enhancer, -1 blocker, 0 none, thallium stimulus containing EC20 glutamate. On the technique in general: The purpose of a counterscreen is to sort out artefacts and off-target activity.
With `Cc1cccc(-n2c(-c3csc(C(C)C)c3)n[nH]c2=S)c1`, the manual score was 1 (active).
For the molecule `CC1CC(C)CN(CCCn2c(=S)[nH]c3ccccc3c2=O)C1` (stereo not given), the manual score was 1 (active).
Consider `S=C(NCc1ccc(Cl)cc1Cl)Nc1ccccc1`, for which the manual score is 0 (inactive).
Next, `O=C(CSc1nc(-c2ccccc2)cc(C(F)(F)F)n1)NCCN1CCOCC1`: 0 (inactive); `CCN(CC)CC(O)COc1ccccc1C(=O)CCc1ccccc1` (stereo not given): 0 (inactive); `CC1CCCCN1CCCn1c(=S)[nH]c2ccccc2c1=O` (stereo not given): 0 (inactive).
Next, `COc1ccc(-n2nnnc2SCC(=O)N2CCOCC2)cc1`: 0 (inactive); `COCCN(C(=O)Cc1cccs1)C(C(=O)NCc1ccc(OC)cc1)c1ccccc1` (stereo not given): 0 (inactive); `Cc1ccccc1-n1c(SCc2ccccn2)nc2n[nH]c(C)c2c1=N`: 0 (inactive).
As to `O=C(NC(=S)Nc1ccc2c(c1)OCCO2)c1ccccc1`, the manual score was 1 (active).
Turning to `CC(C)Sc1oc(-c2ccco2)nc1S(=O)(=O)c1ccccc1`, the manual score is 0 (inactive).
On to `CCc1cc2c(=O)n(CC)c(SC(C)C(=O)Nc3c(C)n(C)n(-c4ccccc4)c3=O)nc2s1` (stereo not given), for which the manual score is -1 (active).
Regarding `COc1cc(-c2nnc(CSc3nc4ccccc4s3)o2)cc(OC)c1OC`, the manual score is 0 (inactive).
`CS(=O)(=O)c1ccc2nc(NC(=O)C3C4C=CC(C4)C3C(=O)O)sc2c1` (stereo not given): the manual score is 0 (inactive).
On to `CCCCn1c(CN(Cc2ccccc2)Cc2ccccc2)nc2c1c(=O)n(C)c(=O)n2C`, for which the manual score was 0 (inactive).
Take `CC1CN(C2CC(C)(C)NC(C)(C)C2)CCC1=O` (stereo not given): the manual score was 0 (inactive).
Next, `Fc1cccc(C2NN=C(c3ccccc3)S2)c1` (stereo not given): 1 (active).
Take `CCNC(=S)N/N=C1\C(=O)c2cccc3cccc1c23`: the manual score is 1 (active).
On to `CCn1c(SCC(=O)NC(=O)NCc2ccco2)nc2sc(C)c(C)c2c1=O`, for which the manual score was 1 (active).
In the case of `CC1CCCCC1NC(=S)Nc1ccc(SC(F)F)cc1` (stereo not given), the manual score is 0 (inactive).
Next, `Cc1ccc(C2C3=C(NCCN=C3c3ccccc3)C(=O)N2c2ccccc2)cc1` (stereo not given): 0 (inactive).
`CCCOc1cccc(OCCSc2nc(C)cc(=O)[nH]2)c1`: the manual score is 0 (inactive).
Take `COC(=O)C1=C(C)NC(=O)/C1=C\c1ccco1`: the manual score is 0 (inactive).
Regarding `COc1cccc(/C=N/n2c(=S)n(C)c3ccccc32)c1OC`, the manual score was 0 (inactive).
In the case of `CCOC(=O)c1sc(NC(=S)NC(=O)c2ccco2)nc1C`, the manual score was 1 (active).
On to `O=C(NC(=S)N1CCN(c2ccc(C(F)(F)F)cc2[N+](=O)[O-])CC1)c1cccs1`, for which the manual score was 1 (active).
For `O=C(COc1c(Br)cc(Br)c2cccnc12)N1CCc2ccccc2C1`, the manual score is 1 (active).
Turning to `COc1ccc(Nc2nc(N)nc(CSc3nnc(C)s3)n2)cc1`, the manual score was 0 (inactive).
For the molecule `Cc1cc(C)n(CC(=O)O)n1`, the manual score was 0 (inactive).
As to `COC(=O)c1cc(OC)c(OC)cc1NC(=O)Nc1ccc(OC)cc1OC`, the manual score was 0 (inactive).
On to `CSc1ccccc1NC(=O)Nc1ccccc1`, for which the manual score is 0 (inactive).
On to `Cc1ccc(Nc2cc(C)nn2-c2nc(C)cc(=O)[nH]2)cc1`, for which the manual score is 1 (active).
In the case of `CCCCCNc1nc(-c2ccccc2)cs1`, the manual score was 0 (inactive).
With `CC(C)n1c(CCC(=O)O)ccc1-c1ccccc1`, the manual score is 0 (inactive).
For the molecule `O=C(COc1ccc2ccccc2c1CN1CCOCC1)N1CCc2ccccc21`, the manual score is 0 (inactive).
In the case of `COc1cccc(CNc2nc3ccccc3n2CCN2CCCCC2)c1OC`, the manual score was 0 (inactive).
Regarding `C/C(CC(C)(C)C1CCCCC1)=N\NC(N)=S`, the manual score was 0 (inactive).
Consider `Cc1ccc(OC(=S)Nc2ccccc2)c(C)c1`, for which the manual score is 0 (inactive).
Consider `COC(=O)c1ccc(CSc2nc3c(c(=O)n2-c2ccc(F)cc2)SCC3)o1`, for which the manual score was -1 (active).
For `Cc1ccc(-n2nnnc2-c2nc3ccccc3s2)cc1`, the manual score is 0 (inactive).
For the molecule `O=C(NCc1ccccc1)C(=O)Nc1nc(C23CC4CC(CC(C4)C2)C3)cs1`, the manual score is 0 (inactive).
As for `C=CCn1c(=S)[nH]c2nc3c(cc2c1=O)CCCC3`, the manual score was 1 (active).
With `CCCCc1ccc(NC(=S)Nc2ccc(Cl)c(S(=O)(=O)N(C)C)c2)cc1`, the manual score is 0 (inactive).
Regarding `Cc1ccc(C(=O)NNC(=S)Nc2cccc3ccccc23)s1`, the manual score is 1 (active).
Next, `CN(C)Cc1c(O)ccc2occ(C(O)c3ccccc3)c12` (stereo not given): 0 (inactive); `COC(=O)c1ccc(NS(=O)(=O)c2ccc(SC)cc2)cc1`: 0 (inactive).
In the case of `O=C(CN1C(=O)c2ccccc2C1=O)Nc1sc2c(c1C(=O)NCC1CCCO1)CCC2` (stereo not given), the manual score is 0 (inactive).
Next, `CCCCOC(=O)c1ccc(NC(=S)NC(=O)c2c(Br)c(C)nn2C)cc1`: 1 (active); `CCN(CC)C(=O)CSc1nc2ccccc2c(=O)n1-c1ccccc1OC`: -1 (active).
For the molecule `N#Cc1c(N)nc(SCc2ccccc2)c(C#N)c1-c1ccco1`, the manual score is 0 (inactive).
On to `COc1ccccc1N(C)S(=O)(=O)c1ccc(C(=O)N(CC(N)=O)C(C)C)cc1`, for which the manual score is 0 (inactive).
As to `CCCCCC(=O)NC(=S)NNC(=O)c1ccc([N+](=O)[O-])cc1`, the manual score is 1 (active).
Next, `O=C1c2ccsc2SCCN1Cc1c(Cl)cccc1Cl`: 0 (inactive); `CN1C(=O)c2oc3ccccc3c(=O)c2C1c1ccccn1` (stereo not given): 0 (inactive).
Next, `Cc1cccc(C(=O)CC(=O)c2cc(Cl)ccc2O)c1`: 0.5 (inactive); `CC(Nc1nc(N2CCCCC2)nc2ccccc12)c1ccccc1` (stereo not given): 0 (inactive).
With `Clc1cccc(CSc2nnc(-c3ccccn3)n2Cc2ccco2)c1`, the manual score was -0.5 (inactive).
Turning to `Cn1c(=O)c2c(nc(-n3ccnc3)n2Cc2ccccc2)n(C)c1=O`, the manual score is 0 (inactive).
As for `CCSc1nc(-c2ccccc2)c(C#N)c(=O)[nH]1`, the manual score was -1 (active).
`CC1(C)CC(=S)Nc2ccccc2S1`: the manual score was 1 (active).
Take `Cc1ccc(C)c(-n2nnnc2SCC(=O)Nc2cccc(-c3nnc4n3CCCCC4)c2)c1`: the manual score is 3 (inactive).
As to `CCCCNC(=S)N=Nc1c(O)n(Cc2ccccc2)c2ccccc12`, the manual score is 1 (active).
Regarding `Cc1cc(C)c2nc(SC(C)C(=O)NCC(=O)Nc3ccc(F)c(F)c3F)cc(C)c2c1` (stereo not given), the manual score was 1 (active).
Consider `O=C(Nc1nnc(-c2ccco2)o1)c1ccc2ccccc2c1`, for which the manual score is 1 (active).
Regarding `CC(C)(C)C1CCC2(CC1)Nc1cccc3cccc(c13)N2`, the manual score is 0 (inactive).
As to `CC(C)(C)C(=O)NC(=S)NNC(=O)c1sc2ccccc2c1Cl`, the manual score is 1 (active).
Next, `CCN(CC)S(=O)(=O)c1cccc(-c2n[nH]c(=S)n2/N=C/c2ccc(C(=O)OC)cc2)c1`: 1 (active); `C/C(=N\NC(=S)Nc1cccc(C)c1)c1cccc(N)c1`: 1 (active).
As for `O=C(NC(=S)Nc1nc2c(ccc3ccccc32)s1)c1cccs1`, the manual score is 1 (active).
On to `Cc1ccc2oc(=O)c3cnn(CC(=O)N4CCc5ccccc5C4)c3c2c1`, for which the manual score is -1 (active).
